From ChEMBL document CHEMBL1157539, “Thousands of chemical starting points for antimalarial lead identification” (Nature, 2010)

The compounds below were run on Plasmodium falciparum (assay: GSK_TCMDC: Inhibition of Plasmodium falciparum 3D7 in whole red blood cells, using parasite LDH activity as an index of growth. Test compounds present at 2uM).
Format: functional
With `COc1cc2nc(N3CCC(CNC(=O)c4ccc(OC(F)(F)F)cc4)CC3)nc(N)c2cc1OC.O=C(O)C(F)(F)F` the Inhibition was 100%. With `CCOC(=O)NC1=NC(=N)N(OCc2ccc(Cl)c(Cl)c2)C(C)(C)N1` the Inhibition was 96%. For `CCOc1ccc(Br)cc1/C=C/C(=O)Nc1ccc2c(c1)CN(C)CCC2.O=C(O)C(F)(F)F`, the Inhibition was 97%. `COc1ccc(Cl)cc1NC(=O)Nc1ccc2c(c1)CCN(C1CCC1)CC2.Cl` gave an Inhibition of 98%. In the case of `CN(C)C(=S)N/N=C1/C(=O)Nc2ccc(OC(F)(F)F)cc21`, the Inhibition is reported as 93%. With `CCNc1cc(C(=O)N[C@@H](Cc2ccccc2)[C@H](O)CNC(C)CC(C)C)c(F)c(N2CCCCS2(=O)=O)c1.O=CO` (some centres undefined) the Inhibition was 95%. With `Cl.O=C(Nc1cccc(Cl)c1)OC1CCCN2CCCCC12` (centres undefined) the Inhibition was 85%. `COc1ccc(NC(=O)Nc2ccc(-c3ccccc3)cc2)cc1Cn1nc(Cl)c(N2CCCNCC2)cc1=O.O=C(O)C(F)(F)F` gave an Inhibition of 100%. Compound `CC(C)CCN1CCC(Oc2ccc(NC(=O)c3ccc4ncccc4c3)cc2Cl)C1.O=C(O)C(F)(F)F` (centres undefined) has an Inhibition of 95%. `CCOC(=O)C(=CNc1ccc(Cc2cnc(N)nc2N)cc1CC)C(=O)OCC` showed an Inhibition of 87%. `Cl.c1ccc2c(c1)ncn2-c1ccnc(Nc2ccncc2)n1` was tested, and the Inhibition was 89%. `O=C(O)C(F)(F)F.c1ccc(CNCc2ccc(-c3ccc(-c4nc5ccccc5[nH]4)cc3)cc2)cc1` showed an Inhibition of 100%. `FC(F)(F)c1ccc2[nH]c(-c3ccc(-c4ccc(CNCC5CCCO5)cc4)s3)nc2c1.O=C(O)C(F)(F)F` (centres undefined) gave an Inhibition of 100%. In the case of `CC1CN(c2cc(=O)n(Cc3ccc(NC(=O)Nc4ccc(-c5ccccc5)cc4)cc3)cn2)CC(C)N1.O=C(O)C(F)(F)F` (centres undefined), the Inhibition is reported as 87%. Work on `Cl.O=C(N[C@@H](Cc1cc(F)cc(F)c1)[C@H](O)CNCc1cccc(C(F)(F)F)c1)c1cc(C2CCCC2)cc(N2CCCC2=O)c1` yielded an Inhibition of 95%. `CC1(C)NC(N)=NC(=N)N1OCc1ccc2ccccc2c1CON1C(=N)N=C(N)NC1(C)C` was tested, and the Inhibition was 96%. In the case of `COc1cc(C)nc2ccc(NC(=O)Nc3ccccc3[N+](=O)[O-])cc12`, the Inhibition is reported as 100%. Compound `Cc1cc(CN2CC[C@H](NC(=O)c3ccc(Cl)c(Cl)c3)C2)ccc1OCCN1CCCC1.O=C(O)C(F)(F)F` has an Inhibition of 100%. `O=C(Nc1ccc(Cn2ncc(N3CCCNCC3)c(Cl)c2=O)cc1)Nc1cccc(C(F)(F)F)c1.O=C(O)C(F)(F)F` was tested, and the Inhibition was 100%. `Oc1cc(Nc2ccnc3cc(I)ccc23)ccc1F` showed an Inhibition of 99%. `CN1CCN(CCCN(Cc2ccc(-c3cccc(CNCc4ccc5c(c4)OCO5)c3)cc2)C(=O)NC2CCCCC2)CC1.O=C(O)C(F)(F)F` was tested, and the Inhibition was 95%. `CCOc1cc(C)ccc1N1CCN(CCN2CCC(NC(=O)c3ccc(-c4ccc(C#N)cc4)cc3)CC2)CC1` was tested, and the Inhibition was 84%. For `CC(C)N1CCN(C(=O)c2ccc(CN(C)CCCN3CCN(c4cccc(Cl)c4Cl)CC3)s2)CC1.Cl`, the Inhibition was 94%. In the case of `Cc1[nH]c(C)c(-c2ccc(-c3ccc(Cl)cc3)cc2)c(=O)c1Cl`, the Inhibition is reported as 96%. With `O=C(O)C(F)(F)F.OCCN1CCN(Cc2ccc(-c3ccc(-c4nc5cc(C(F)(F)F)ccc5[nH]4)s3)cc2)CC1` the Inhibition was 100%. `OC(CNc1ccnc(Nc2cccc(Cl)c2)n1)c1cccc(F)c1` (centres undefined) was tested, and the Inhibition was 90%. Compound `CC[C@H](NC(=O)c1ccc(NC(=O)OC(C)(C)C)cc1)C(=O)N[C@@H](CO)C(=O)NCCCCc1ccccc1` has an Inhibition of 98%. `CC1CCC(C[C@@H](C(=O)N[C@@H](CCC(=O)N2CCCCC2)C(=O)Nc2nccs2)[C@H](C(C)C)N(O)C=O)CC1` (some centres undefined) gave an Inhibition of 87%. In the case of `O=C(Nc1ccc(C(F)(F)F)cc1)NC1CCN(c2ccnc3ccccc23)C1.O=C(O)C(F)(F)F` (centres undefined), the Inhibition is reported as 100%. With `CCCCNC(=O)[C@H](CC1CCCCC1)NC(=O)c1ccc(O)c(-c2ccc(Cl)c(Cl)c2)c1` the Inhibition was 98%. For `COc1cc(-c2nc3c4ccccc4c4ccccc4c3[nH]2)cc(OC)c1OC`, the Inhibition was 90%. In the case of `CCN1CCC(N(Cc2ccc(-c3ccc(C(F)(F)F)cc3)cc2)C(=O)Cn2c(CCc3cccc(F)c3F)nc(=O)c3ccccc32)CC1.O=C(O)C(O)C(O)C(=O)O`, the Inhibition is reported as 95%. Compound `COc1ccc(-c2c(C(F)(F)F)nn(C)c2NC(=O)Nc2ccc(F)cc2F)cc1` has an Inhibition of 100%. Work on `CC(C)CC(=O)Nc1cc(=O)[nH]c2nc(-c3ccccc3)nn12` yielded an Inhibition of 89%.
